Assay [1] in a line: compound effects on lung adenocarcinoma cell viability – A549, calcein-AM fluorescence, 48 h, basal, profiling panel (AID 1162). The following applies: higher = more signal.
Assay [2] in a line: compound effects on differentiated 3T3-L1 adipocyte viability – cell-based, 3T3-L1 adipocytes, calcein-AM fluorescence, 48 h, basal, profiling panel (AID 1163). The settings on record: 3T3-L1 adipocytes viability, higher = more signal.
A short description of assay [3]: compound effects on hepatocellular carcinoma cell viability – HepG2, calcein-AM fluorescence, 48 h, basal, profiling panel (AID 1164). The settings on record: higher = more signal.
Assay [4] is described as follows: compound effects on multiple myeloma cell viability – MM1S, calcein-AM fluorescence, 48 h, basal, profiling panel (AID 1165).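 Also: viability of MM1S multiple myeloma cells under basal unstimulated conditions.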 The following applies: higher = more signal.
Assay [5] can be described thus: calcein-AM signal in unstimulated myeloma cells – cell-based, calcein-AM fluorescence, 48 h, PK04 Diversity Set, profiling panel (AID 1166).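 Also: cells grown under basal conditions without added stimulus.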 The following applies: RPMI8226 myeloma viability, higher = more signal.
A short description of assay [6]: JC-1 mitochondrial signal, unstimulated HepG2 cells – cell-based, JC-1 fluorescence, 24 h, 100 nL compound, profiling panel (AID 1167). The following applies: HepG2 mitochondrial potential, higher = more signal.
Assay [7] in a line: JC-1 mitochondrial signal, unstimulated adipocytes – cell-based, JC-1 fluorescence, 3T3-L1 adipocytes, 24 h, 100 nL compound, profiling panel (AID 1168). The following applies: JC-1 mitochondrial fluorescence, higher = more signal, called active from +8 up or from −8 down.
A short description of assay [8]: JC-1 mitochondrial signal, unstimulated myeloma cells – cell-based, JC-1 fluorescence, RPMI8226, 24 h, 100 nL compound, profiling panel (AID 1169). The settings on record: JC-1 mitochondrial potential fluorescence, higher = more signal.
Assay [9] in a line: JC-1 mitochondrial signal, unstimulated MM1S myeloma – cell-based, JC-1 fluorescence, 24 h, 100 nL compound, profiling panel (AID 1170). The settings on record: MM1S mitochondrial potential, higher = more signal.
Assay [10] is described as follows: resazurin metabolic signal in A549 cells – cell-based, resazurin fluorescence, 24 h, PK04 Diversity Set, profiling panel (AID 1171). The settings on record: A549 viability, higher = more signal, called active from +8 up or from −8 down.

Active and inactive are the calls of the source.

Z-score data for 14 molecules are collected here from PubChem BioAssay.
Also: test concentration not given here.

As for `O=C1[C@H]2C=C(Br)[C@H](C[C@@H]2OCCCCO)[C@@]12CO2`, the z-score in assay [1] is -0.0982; in [2], -1.26; in [3], -0.141; in assay [4] it was -0.723; in assay [5], -2.13; in [6], -1.48. The z-score in [7] is 0.026 (inactive); in assay [8], -0.88; in assay [9], -0.147; in [10], -0.621 (inactive).

Take `[N-]=[N+]=NCc1ccccc1[C@@H]1OC(c2ccc(OCCCO)cc2)=N[C@]1(CCS(=O)(=O)c1ccccc1)C(=O)NCc1ccccc1`: the z-score in assay [1] is -0.137; in assay [2] it was 1.09; in assay [3], 0.0616; in [4], -0.158; in [5], -1.04; in assay [6] it was -0.0428. Further, the z-score in assay [7] is 0.0135 (inactive); in [8], -0.143; in assay [9], -0.979; in [10] it was 0.201 (inactive).

As for `O=C1C2C=CC(C(O)C3CCCCC3)N(Nc3ccc([N+](=O)[O-])cc3)C2C(=O)N1c1ccccc1` (stereo not given), the z-score in assay [1] is -0.0334; in [2] it was 0.652; in assay [3], -0.0914; in [4] it was -0.157; in assay [5], -1.24; in assay [6] it was -0.876. The z-score is -2.66 (inactive) in [7], -0.143 in assay [8], 0.507 in assay [9] and -1.06 (inactive) in assay [10].

As for `COc1ccc([Si](C)(C)[C@@H]2[C@@H](CC(=O)N3Cc4ccccc4C[C@H]3CO)O[C@]3(C(=O)N(C)c4c(Br)cc(C)cc43)[C@H]2C)cc1`, the z-score in assay [1] was -0.721; in assay [2] it was 0.181; in [3], -3.73; in assay [4], -2.66; in assay [5], -4.35; in [6], 0.634. The z-score in assay [7] is 0.596 (inactive); in assay [8] it was -0.976; in assay [9], -2.23; in assay [10], -1.18 (inactive).

As for `C=CCOC(=O)[C@@H]1[C@H]2C(=O)O[C@H](c3ccccc3)[C@H](c3ccccc3)N2[C@H](c2ccc(OCCOC(=O)[C@@H]3C[C@@H]4C(=O)N[C@@H](Cc5ccccc5)C(=O)N4[C@@H]3c3ccc(O)cc3)cc2)[C@@]12C(=O)Nc1ccc(I)cc12`, the z-score is -1.09 in assay [1]; 1.39 in [2]; 0.1 in assay [3]; 0.67 in assay [4]; -0.645 in [5]; -1.56 in assay [6]. Besides, the z-score in assay [7] is 0.865 (inactive); in assay [8], -0.451; in assay [9], -1.38; in [10], 0.128 (inactive).

Regarding `C=CCNC(=O)[C@@H]1[C@H]2C(=O)O[C@H](c3ccccc3)[C@H](c3ccccc3)N2[C@H](c2ccc(OCCO)cc2)[C@@]12C(=O)Nc1ccc(C#CCCO)cc12`, the z-score was -1.11 in assay [1]; 0.422 in assay [2]; 1.27 in assay [3]; -0.563 in [4]; 0.256 in assay [5]; 1.1 in assay [6]. The z-score in assay [7] was 0.0466 (inactive); in [8], -0.591; in assay [9] it was -0.183; in assay [10] it was 0.344 (inactive).

Regarding `CCOC(=O)C=Cc1cc([N+](=O)[O-])ccc1O`, the z-score in [1] was -0.563; in assay [2] it was 1.39; in assay [3], -1.27; in assay [4], 0.112; in assay [5] it was -2.29; in assay [6], -1.91. In addition, the z-score in assay [7] was 0.428 (inactive); in [8] it was -0.403; in [9] it was -0.889; in assay [10] it was 0.384 (inactive).

On to `CCCCN1CC=CC23O[C@@H]4C=CCOC(=O)[C@@H]4[C@H]2C(=O)N(CCCCCO)[C@@H]3C1=O` (stereo not given in full), for which the z-score in assay [1] was -0.503; in assay [2] it was -0.122; in assay [3] it was -0.781; in assay [4], 0.276; in [5], 0.778; in assay [6], -0.235. The z-score in [7] was 0.17 (inactive); in assay [8], -0.0189; in assay [9], -0.0548; in [10] it was -0.508 (inactive).

With `O=C1O[C@@H](c2ccccc2)[C@@H](c2ccccc2)N2[C@@H](c3ccccc3OCCO)[C@]3(C(=O)Nc4ccc(C#CC5=CCCCC5)cc43)[C@@H](C(=O)Nc3nc4ccccc4s3)[C@H]12`, the z-score in [1] was -1.36; in [2], 0.608; in assay [3], -0.786; in assay [4] it was -2.8; in [5], -2.88; in assay [6], -2.9. Besides, the z-score was -0.353 (inactive) in assay [7], -1.05 in assay [8], -1.42 in assay [9] and -0.301 (inactive) in assay [10].

For the molecule `CCOC(=O)[C@H]1C/C=C/C[C@H](C(=O)OCC)C(=O)O[C@H]2[C@@H](OC)O[C@H](CO)[C@@H](OC(=O)Nc3cccc(F)c3)[C@@H]2OC1=O`, the z-score in assay [1] was -3.9; in assay [2], -0.502; in [3], -5.19; in [4], -3.3; in [5], -4.16; in assay [6], -3.56. Moreover, the z-score in assay [7] was 1.84 (inactive); in [8], -0.959; in assay [9], -1.99; in [10], -5.95 (inactive).

`[N-]=[N+]=NCc1ccccc1C[C@]1(C(=O)O)N=C(c2ccc(OCCCO)cc2)O[C@H]1c1ccccc1N=[N+]=[N-]`: the z-score in assay [1] was -0.882; in assay [2], 1.09; in assay [3], -0.826; in [4], -2.06; in assay [5], -3.85; in [6] it was -1.93. Moreover, the z-score in assay [7] is -0.456 (inactive); in assay [8], -1.05; in assay [9], -0.887; in assay [10] it was -1.77 (inactive).

Regarding `COCCn1c(C(=O)N2CCCC2)cc2c1C[C@H]1CN(C(=O)c3ccccc3)[C@@](Cc3ccc(F)cc3)(C(=O)OC)[C@@H]21`, the z-score in [1] was -1.27; in [2], 0.25; in assay [3] it was -0.366; in [4], -1.21; in assay [5] it was -1.22; in assay [6], 0.584. Moreover, the z-score was -0.757 (inactive) in assay [7], -0.37 in [8], -1.37 in assay [9] and 0.409 (inactive) in assay [10].

Regarding `O=C1NC(=O)C2C1C=CC(C(O)C(c1ccccc1)c1ccccc1)N2Nc1ccc(Cl)cc1Cl` (stereo not given), the z-score is -2.92 in assay [1]; 0.205 in assay [2]; -2.7 in assay [3]; -3.71 in assay [4]; -4.14 in assay [5]; -3.99 in [6]. The z-score in [7] is -0.283 (inactive); in assay [8], -0.925; in assay [9] it was -0.133; in [10], -1.18 (inactive).

Consider `NC(=O)[C@@H]1[C@H]2C(=O)O[C@H](c3ccccc3)[C@H](c3ccccc3)N2[C@H](c2ccc(O)cc2)[C@@]12C(=O)Nc1ccc(C#CC3(O)CCCCCC3)cc12`, for which the z-score in assay [1] was 0.735; in assay [2], -0.0487; in assay [3], 0.338; in assay [4], -1.44; in [5], -0.482; in assay [6], -0.717. The z-score in [7] was -0.928 (inactive); in assay [8], -0.566; in assay [9], -0.0259; in [10], 0.399 (inactive).
